Assay results as given in PubChem BioAssay (NCI).
This is part of a sample that, as a whole, favours compounds with a hit. Of some 83,000 tested, about 20% had one in any assay.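 Negative percent growth values reflect cell death: -40 means 40% of the cells present at the start died, and -100 means all died.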 Activity calls are given as the source filed them. The calls were made as follows: active = growth percent below 10; inactive = the rest.

What was measured:
Assay in all cases: NCI-60 one-dose screen, 48 h (100 = growth as untreated, 0 = no growth, -100 = all killed)
Details in all cases: 10 µM unless noted
[1] = test system: DU-145 prostate
[2] = test system: K-562 leukemia
[3] = test system: MALME-3M melanoma
[4] = test system: MDA-MB-231 breast
[5] = test system: RXF 393 renal
[6] = test system: SF-268 CNS
[7] = test system: SF-295 CNS
[8] = test system: SF-539 CNS
[9] = test system: UACC-257 melanoma
[10] = test system: M14 melanoma
[11] = test system: HCT-15 colon
[12] = test system: HT29 colon
[13] = test system: SNB-75 CNS
[14] = test system: SNB-19 CNS
[15] = test system: U251 CNS
[16] = test system: PC-3 prostate
[17] = test system: SK-MEL-5 melanoma
[18] = test system: UACC-62 melanoma
[19] = test system: LOX IMVI melanoma
[20] = test system: SK-MEL-28 melanoma

Measured: growth

O=C(c1c[nH]c2ccccc12)c1n[nH]c(=S)n1-c1cccc(Br)c1
inactive: [1] 103% | [2] 84.6% | [3] 95.4% | [4] 76.9% | [5] 104% | [6] 95.4% | [7] 102% | [8] 106% | [9] 97.4% | [10] 99.3% | [11] 40.9% | [12] 96.2% | [13] 83.2% | [14] 93.8% | [15] 97.3% | [16] 87.8% | [17] 28% | [18] 51.9% | [19] 93.2% | [20] 105%

CN1C(=O)/C(=C2\SC(=Nc3ccccc3)N(Nc3ccccc3)C2=O)c2ccccc21
inactive: [1] 109% | [2] 99.5% | [3] 110% | [4] 91.4% | [5] 109% | [6] 95.4% | [7] 105% | [8] 94.9% | [9] 106% | [10] 101% | [11] 105% | [12] 119% | [13] 78.9% | [14] 95.9% | [15] 100% | [16] 86.6% | [17] 99.3% | [18] 81.3% | [19] 93.5% | [20] 105%

O=C(/C=C/c1cccc(Cl)c1Cl)Nc1ncc(Cc2ccccc2Cl)s1
inactive: [1] 53.3% | [2] 13.4% | [3] 62.1% | [4] 75% | [5] 37.8% | [6] 82.2% | [7] 21.4% | [8] 11.5% | [9] 78.1% | [10] 12.5% | [11] 21.1% | [12] 11.9% | [13] 36.4% | [14] 47.2% | [15] 50.9% | [16] 56.5% | [17] 45.8% | [18] 42.7% | [19] 44.7% | [20] 58.6%

O=S(=O)(NCCCNc1nccc(-c2c(-c3cccc(F)c3)nc3occn23)n1)c1ccc(F)cc1
inactive: [1] 55.9% | [2] 13% | [3] 43.6% | [4] 60.9% | [5] 63.6% | [6] 44.5% | [7] 89.5% | [8] 87% | [9] 43.6% | [10] 35.7% | [11] 58.3% | [12] 21.9% | [13] 73.5% | [14] 84.9% | [15] 56.1% | [16] 29.4% | [17] 32.7% | [18] 26.5% | [19] 44.7% | [20] 64.2%

O=C(Cc1ccc(/C=C/C(=O)c2ncc[nH]2)cc1)Nc1cc(C(F)(F)F)cc(C(F)(F)F)c1
inactive: [1] 86.2% | [2] 18.9% | [3] 92.1% | [4] 92.6% | [5] 67.8% | [6] 88.2% | [7] 93.7% | [8] 73.7% | [9] 100% | [10] 89.6% | [11] 62.4% | [12] 26.3% | [13] 79% | [14] 77.3% | [15] 38.5% | [16] 85.3% | [17] 93.1% | [18] 80.9% | [19] 34.5% | [20] 104%

CC1CCN(C(=O)CCCl)c2ccccc21 (stereo not given)
inactive: [1] 113% | [2] 147% | [3] 121% | [4] 85.4% | [5] 123% | [6] 99.7% | [7] 160% | [8] 126% | [9] 94.2% | [10] 95.4% | [11] 102% | [12] 102% | [13] 87.9% | [14] 96.7% | [15] 102% | [16] 103% | [17] 104% | [18] 89.7% | [19] 91% | [20] 109%

CC/C=C\C[C@H](O)C/C=C1/C(=O)C=C[C@@H]1C/C=C\CCCC(=O)O
inactive: [1] 60.2% | [2] 17.1% | [3] 67.5% | [4] 56.7% | [5] 94.2% | [6] 81.3% | [7] 96% | [8] 59.2% | [9] 55.2% | [10] 57.8% | [11] 74.6% | [12] 47.9% | [13] 88.9% | [14] 65% | [16] 61.3% | [17] 60.3% | [18] 27.7% | [19] 17.4% | [20] 54.4%
active: [15] 3.29%

Nc1ncnc2c1N=C(c1ccc3c(c1)OCO3)CC(c1cccc(Nc3ccnc4cc(C(F)(F)F)ccc34)c1)N2 (stereo not given)
inactive: [1] 87.3% | [2] 21% | [3] 84.3% | [4] 88.4% | [5] 80.5% | [6] 83.6% | [7] 87.6% | [8] 98.9% | [9] 74.9% | [10] 94.2% | [11] 70.8% | [12] 69.6% | [13] 76.9% | [14] 77.3% | [15] 37.4% | [16] 75.6% | [17] 84.6% | [18] 87.1% | [19] 51.8% | [20] 101%

Cc1ccc(CNc2c3ccccc3nc3ccccc23)cc1
active: [2] 2.99%
inactive: [1] 33.5% | [3] 16.2% | [4] 43.2% | [5] 10.1% | [6] 51.9% | [7] 31.3% | [8] 18.1% | [9] 39.4% | [10] 28% | [11] 15.6% | [12] 10.3% | [13] 41.7% | [14] 29.7% | [15] 26% | [16] 24.3% | [17] 30.1% | [18] 43.4% | [19] 11.8% | [20] 59.5%

CC(=O)Oc1ccc(OC(C)=O)c2ccccc12
inactive: [1] 116% | [2] 49.6% | [3] 107% | [5] 87.1% | [6] 87.5% | [7] 105% | [8] 99.9% | [9] 78.1% | [10] 105% | [11] 99.1% | [12] 107% | [13] 105% | [14] 91.9% | [15] 89% | [16] 54.8% | [17] 60.2% | [18] 78% | [19] 81.2% | [20] 111%
active: [4] -45.5%

C[n+]1ccc(CCc2c[nH]c3ccccc23)cc1
inactive: [1] 111% | [2] 102% | [3] 76.1% | [4] 92.7% | [5] 118% | [6] 94.4% | [7] 94.5% | [8] 95.7% | [9] 104% | [10] 95.1% | [11] 99.7% | [12] 88.8% | [13] 74.6% | [14] 102% | [15] 95.2% | [16] 84% | [17] 104% | [18] 101% | [19] 94.6% | [20] 100%

Nc1nc(N)c2c(n1)NC(c1cccc(Nc3ccnc4cc(C(F)(F)F)ccc34)c1)CC(c1ccccc1)=N2 (stereo not given)
active: [12] 8.53%
inactive: [1] 71.9% | [2] 13.5% | [3] 67% | [4] 58.5% | [5] 44.9% | [6] 52.3% | [7] 50.1% | [8] 77.1% | [9] 69% | [10] 30.2% | [11] 23.7% | [13] 48.1% | [14] 64.4% | [15] 36.5% | [16] 39.2% | [17] 21.9% | [18] 73.8% | [19] 45.6% | [20] 84%

Nc1nc(NC(=O)Nc2ccc(C(=O)O)cc2)nn1-c1ccc(S(N)(=O)=O)cc1
inactive: [1] 97.3% | [2] 102% | [3] 85.7% | [4] 75.3% | [5] 94.1% | [6] 95.1% | [7] 104% | [8] 95.9% | [9] 89.9% | [10] 95.4% | [11] 105% | [12] 105% | [13] 90.4% | [14] 90.6% | [15] 93.2% | [16] 83.6% | [17] 96.1% | [18] 96.2% | [19] 98.8% | [20] 100%

COc1ccc(C(=S)N2CCN(c3ccc(Cl)cc3)CC2)cc1
inactive: [1] 113% | [2] 88% | [3] 125% | [4] 76.7% | [5] 126% | [6] 100% | [7] 117% | [8] 102% | [9] 96.1% | [10] 99.7% | [11] 116% | [12] 102% | [13] 112% | [14] 86.3% | [15] 101% | [16] 103% | [17] 96.8% | [18] 84.5% | [19] 104% | [20] 110%

CCOC(=O)c1c(C)c2c(n1Cc1ccccc1)CSCC2=O
active: [3] -16.3% [100 µM] | [4] -2.2% [100 µM] | [7] 3.06% [100 µM] | [8] -23.7% [100 µM] | [10] -16% [100 µM] | [12] 7.91% [100 µM] | [13] -13.9% [100 µM] | [16] 7.17% [100 µM] | [17] -86.5% [100 µM] | [18] -35.4% [100 µM] | [19] -24.4% [100 µM]
inactive: [1] 30.8% [100 µM] | [2] 18.6% [100 µM] | [5] 17.1% [100 µM] | [6] 21.4% [100 µM] | [9] 21.9% [100 µM] | [11] 11.7% [100 µM] | [14] 13.8% [100 µM] | [15] 17.5% [100 µM] | [20] 27.8% [100 µM]
